The values below come from PubChem BioAssay (EPA / NIEHS).

Records with an inconclusive call do not appear. Active and inactive are the calls of the source. Rule for the calls: active = hit-call score of the fitted dose curve at least 0.9, where 1 is the maximum; inconclusive = response in the unintended direction; inactive = score below 0.9.

Usually AC50 stands for the midpoint of the concentration-response curve, whichever way the signal moves.

Sequence of Nucleoli Translocation, AR (gene 367) (P10275 whole entry, looked up, the tested form may be a part): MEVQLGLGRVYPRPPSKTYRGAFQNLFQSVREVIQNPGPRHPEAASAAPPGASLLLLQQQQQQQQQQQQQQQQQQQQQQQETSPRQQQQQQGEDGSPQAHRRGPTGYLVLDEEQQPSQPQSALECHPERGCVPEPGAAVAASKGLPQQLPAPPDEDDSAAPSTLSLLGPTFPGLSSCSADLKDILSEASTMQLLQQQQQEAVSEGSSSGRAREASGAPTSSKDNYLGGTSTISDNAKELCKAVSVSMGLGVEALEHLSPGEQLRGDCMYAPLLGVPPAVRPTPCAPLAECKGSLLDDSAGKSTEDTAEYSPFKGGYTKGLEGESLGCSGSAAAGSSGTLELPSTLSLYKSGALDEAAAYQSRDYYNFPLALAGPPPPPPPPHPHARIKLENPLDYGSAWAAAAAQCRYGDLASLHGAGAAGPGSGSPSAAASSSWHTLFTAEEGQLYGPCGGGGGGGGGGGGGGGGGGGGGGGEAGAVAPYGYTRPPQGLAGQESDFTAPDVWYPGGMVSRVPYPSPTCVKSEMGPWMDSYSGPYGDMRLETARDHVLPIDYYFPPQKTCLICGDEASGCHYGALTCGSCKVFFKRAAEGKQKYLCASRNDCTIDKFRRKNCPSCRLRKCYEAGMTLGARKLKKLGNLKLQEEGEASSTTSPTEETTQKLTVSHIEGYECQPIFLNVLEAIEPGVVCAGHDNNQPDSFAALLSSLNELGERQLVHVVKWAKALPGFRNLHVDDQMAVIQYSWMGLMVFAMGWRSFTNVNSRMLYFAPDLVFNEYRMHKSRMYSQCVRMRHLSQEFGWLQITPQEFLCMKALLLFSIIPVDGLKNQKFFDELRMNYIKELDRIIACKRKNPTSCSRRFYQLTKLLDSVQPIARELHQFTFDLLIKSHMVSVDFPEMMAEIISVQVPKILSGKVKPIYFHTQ

This assay has as its target Nucleoli Translocation, AR (gene 367) (UniProt P10275). The experiment in a line: UPITT_HCI_U2OS_AR_TIF2_Nucleoli_Agonist: University of Pittsburgh U2OS Androgen Receptor-Transcriptional Intermediary Factor 2 (AR-TIF2) Agonism High Content Imaging Assay for Nucleoli Translocation (AID 2283998). From the text:
UPITT_AR_TIF2_PPIB is a cell-based, high-content imaging assay that uses U2OS, a human osteosarcoma cell line, expressing a human androgen receptor fused to red fluorescent protein and the coactivator TIF2 fused to green fluorescent protein. UPITT_HCI_U2OS_AR_TIF2_Nucleoli_Agonist is one of four assay components measured from the UPITT_AR_TIF2_PPIB assay. It is designed to make measurements of red fluorescence localized in the nucleolar region of the cell nucleus as detected with high-content fluorescent imaging.Data from the assay component UPITT_HCI_U2OS_AR_TIF2_Nucleoli_Agonist was analyzed into 1 assay endpoint. This assay endpoint, UPITT_HCI_U2OS_AR_TIF2_Nucleoli_Agonist, was analyzed in the positive analysis fitting direction relative to DMSO as the baseline of activity. Using a type of binding reporter, measures of receptor for gain-of-signal activity can be used to understand the binding at the pathway-level as it relates to the gene AR.
Daughter plates containing 2 uL of 10 mM compounds in DMSO were prepared and replicated from the 384-well Library of Pharmacologically Active Compounds (LOPAC) master plates using the Bravo outfitted with a 384-well transfer head. Aluminum adhesive plate seals were applied with an Abgene Seal-IT 100 (Rochester, NY) plate sealer, and the plates were stored at -20 C in a Matrical MatriMinistore (Spokane, WA) automated compound storage and retrieval system. For screening, LOPAC daughter plates were withdrawn from -20C storage, thawed to ambient temperature, centrifuged 1-2 min at 50 g, and the plate seals were removed before the transfer of 98 uL of serum-free tissue culture medium (SFM) into wells using the BioTek Microflo liquid handler (BioTek, Winooski, VT) to generate a 200 uM intermediate stock concentration of library compounds (2.0% DMSO). The diluted compounds were mixed by repeated aspiration and dispensation using a 384-well P30 dispensing head on the Evolution P3 (EP3) liquid handling platform (PerkinElmer, Waltham, MA) and then 5 uL of diluted compounds was transferred to the wells of assay plates. In the LOPAC screen, compounds were individually tested at a final concentration of 20 uM (0.2% DMSO). After the diluted compounds had been transferred from the daughter plates to the primary HCS assay plates, aluminum adhesive plate seals were applied and the diluted daughter plates were stored frozen at -20C. To confirm active compounds identified in the primary screen, we withdrew the LOPAC daughter plates containing the 200 uM intermediate concentration of library compounds (2.0% DMSO) from -20C storage, thawed them to ambient temperature, centrifuged them for 1-2 min at 50 g, and removed the plate seals. A work list was generated to direct the Multiprobe Janus liquid handling platform (PerkinElmer) to cherry pick 75 uL from the wells of the diluted daughter plates that were flagged active in the primary screen and to reformat these into a 384-well plate hit confirmation daughter plate. Five microliters of primary HCS active compounds was then transferred into triplicate wells of assay plates using a 384-well P30 dispensing head on the Evolution P3 (EP3) liquid handling platform (PerkinElmer). […] Daughter plates containing 2 uL of the serially diluted compounds in DMSO were prepared and replicated from the 384-well serial dilution master plates using the Bravo outfitted with a 384-well transfer head. Aluminum adhesive plate seals were applied and plates were stored at -20C. For testing in the bioassays, daughter plates were withdrawn from -20C storage, thawed to ambient temperature, centrifuged for 1-2 min at 50 g, and the plate seals were removed before the transfer of 38 uL of SFM into wells using the BioTek Microflo liquid handler (BioTek) to generate an intermediate stock concentration of library compounds ranging from 1.95 to 500 uM (5.0% DMSO). […]
On to `CCc1cc(Cc2cc(CC)cc(C(C)(C)C)c2O)c(O)c(C(C)(C)C)c1`, for which the AC50 is 77.1 µM (active). Turning to `CC(C=O)Cc1ccc(C(C)(C)C)cc1` (stereo not given), the molecule was classed as inactive. The same measure, in the same setting: as for `CCCCCCCCSCCO`, the entry is “inactive”; as for `CC(=O)C1(C)CC2=C(CCCC2(C)C)CC1C` (stereo not given), “inactive”. On the same count and under the same terms, as for `CCOC(=O)[C@@H](C)Oc1ccc(Oc2nc3ccc(Cl)cc3o2)cc1`, the entry is “inactive”; as for `Nc1ccc(N)c2c1C(=O)c1ccccc1C2=O`, “inactive”; as for `Cc1ccc(S(=O)(=O)Oc2ccc(N=Nc3ccc(-c4ccc(N=Nc5c(O)ccc6cc(S(=O)(=O)O)cc(S(=O)(=O)O)c56)c(C)c4)cc3C)cc2)cc1`, “inactive”. For `CCCCCCCCC=CCCCCCCCC1=NCCN1CCO`, the AC50 was 13.3 µM (active). For the molecule `CCCCCCCCCCCCCC(=O)OCC(O)CO` (stereo not given), the molecule was called inactive. The same measure, in the same setting: as for `BrCc1cccc(Oc2ccccc2)c1`, the entry is “inactive”.
